Activity calls are given as the source filed them. Rule for the calls: active = hit-call score of the fitted dose curve at least 0.9, where 1 is the maximum; inactive = score below 0.9.
Legend:
Details in all cases: mRNA level, 48 h; actives raise or lower the signal
[1] = read-out: Heat shock 70 kDa protein 1 (HSPA1A), gene 3303; assay: LTEA_HepaRG_HSPA1A: Life Technologies and Expression Analysis (LTEA) Assay for Heat shock 70 kDa protein 1 (HSPA1A) using HepaRG (AID 2283502)
Procedure, shortened: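 Cells were plated and cultured for 48 h, then switched to serum-free induction medium. Chemicals were added at eight half-log concentrations up to 100 uM for 48 h. RNA was then isolated and HSPA1A measured by qRT-PCR with bidirectional curve fitting against DMSO.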

[2] = read-out: Hypoxia-inducible factor 1-alpha (Homo sapiens) (UniProt Q16665); assay: LTEA_HepaRG_HIF1A: Life Technologies and Expression Analysis (LTEA) Assay for Hypoxia-inducible factor 1 (HIF1A) Trancription factor using HepaRG (AID 2283503)
Procedure, shortened: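 HIF1A transcript level read by qRT-PCR (ACTB, GAPDH, POLR2A normalization) after 48 h chemical exposure of HepaRG cultures. Eight half-log concentrations, top 100 uM, 0.5% DMSO vehicle, duplicates; bidirectional curve fit against DMSO baseline.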

[3] = read-out: 3-Hydroxy-3-Methylglutaryl-CoA Synthase 2 (HMGCS2), HMGCS2 (gene 3158); assay: LTEA_HepaRG_HMGCS2: Life Technologies and Expression Analysis (LTEA) Assay for 3-Hydroxy-3-Methylglutaryl-CoA Synthase 2 (HMGCS2) using HepaRG (AID 2283504)
Procedure, shortened: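 Differentiated human HepaRG cells were exposed in duplicate for 48 h in serum-free induction medium to eight concentrations (top 100 uM, half-log steps, 0.5% DMSO). HMGCS2 mRNA was quantified by TaqMan qRT-PCR, normalised to ACTB, GAPDH and POLR2A, then fitted bidirectionally against DMSO.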

HGF (gene 3082) = assay: LTEA_HepaRG_HGF: Life Technologies and Expression Analysis (LTEA) Assay for Hepatocyte Growth Facto (HGF) using HepaRG (AID 2283505)
Procedure, shortened: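 Differentiated human HepaRG cells in serum-free induction medium were exposed in duplicate for 48 h to eight concentrations (top 100 uM, half-log steps, 0.5% DMSO). HGF mRNA was quantified by qRT-PCR, normalized to ACTB, GAPDH and POLR2A.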

[4] = read-out: Insulin Like Growth Factor 1 (IGF1), IGF1 (gene 3479); assay: LTEA_HepaRG_IGF1: Life Technologies and Expression Analysis (LTEA) Assay for Insulin Like Growth Factor 1 (IGF1) using HepaRG (AID 2283506)
Procedure, shortened: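 Cells are thawed, plated and cultured 48 h, then exposed in duplicate to chemical (highest 100 uM, half-log steps, 0.5% DMSO) for another 48 h. Total RNA is analysed by Fluidigm qRT-PCR for IGF1 expression relative to vehicle.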

[5] = read-out: Insulin-like growth factor-binding protein 1 (IGFBP1), IGFBP1 (gene 3484); assay: LTEA_HepaRG_IGFBP1: Life Technologies and Expression Analysis (LTEA) Assay for Insulin-like growth factor-binding protein 1 (IGFBP1) using HepaRG (AID 2283508)
Procedure, shortened: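 Differentiated human HepaRG cells in serum-free induction medium were exposed in duplicate for 48 h to eight concentrations, top 100 uM with half-log dilutions, in 0.5% DMSO. Transcript levels came from qRT-PCR normalised to ACTB, GAPDH and POLR2A, fitted bidirectionally against DMSO.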

[6] = read-out: Interleukin 6 (IL6), IL6 (gene 3569); assay: LTEA_HepaRG_IL6: Life Technologies and Expression Analysis (LTEA) Assay for Interleukin 6 (IL6) using HepaRG (AID 2283509)
Procedure, shortened: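 qRT-PCR read-out of IL6 transcript, normalized to three housekeeping genes, after 48 h chemical exposure of HepaRG cells; 8-point half-log series, top 100 uM, 0.5% DMSO vehicle. Bidirectional curve fitting against DMSO baseline.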

[7] = read-out: Interleukin 6 Receptor (IL6R), IL6R (gene 3570); assay: LTEA_HepaRG_IL6R: Life Technologies and Expression Analysis (LTEA) Assay for Interleukin 6 Receptor (IL6R) using HepaRG (AID 2283510);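 for AC50: TaqMan qRT-PCR signal normalized to ACTB GAPDH and POLR2A housekeeping genes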
Procedure, shortened: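 Cells were thawed, plated and cultured 48 h, then medium was changed to serum-free induction medium. Chemicals were added in duplicate (100 uM top, half-log steps, 0.5% DMSO) for 48 h. Lysates were analyzed by qRT-PCR for IL6R expression.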

[8] = read-out: Potassium channel subfamily K member 1 (KCNK1), KCNK1 (gene 3775); assay: LTEA_HepaRG_KCNK1: Life Technologies and Expression Analysis (LTEA) Assay for Potassium channel subfamily K member 1 (KCNK1) using HepaRG (AID 2283511)
Procedure, shortened: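 HepaRG, 48 h exposure, 8-pt half-log series top 100 uM, 0.5% DMSO vehicle, duplicates. Readout: KCNK1 transcript by qRT-PCR (Fluidigm array), housekeeping-normalized; bidirectional curve fit relative to DMSO baseline.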

[9] = read-out: Keratin 19 (KRT19), KRT19 (gene 3880); assay: LTEA_HepaRG_KRT19: Life Technologies and Expression Analysis (LTEA) Assay for Keratin 19 (KRT19) using HepaRG (AID 2283512)
Procedure, shortened: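 Differentiated human HepaRG cells, plated 48 h, were exposed in duplicate for 48 h in serum-free induction medium to eight half-log concentrations up to 100 uM in 0.5% DMSO. KRT19 mRNA was quantified by qRT-PCR, normalized to ACTB, GAPDH and POLR2A, and fitted bidirectionally versus DMSO.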

[10] = read-out: JUN Transcription Factor, JUN (gene 3725); assay: LTEA_HepaRG_JUN: Life Technologies and Expression Analysis (LTEA) Assay for JUN Transcription Factor using HepaRG (AID 2283513)
Procedure, shortened: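 Read-out is JUN transcript level by TaqMan qRT-PCR, normalized to ACTB, GAPDH and POLR2A, after 48 h chemical treatment of HepaRG cells. Concentration-response spanned eight half-log points up to 100 uM in 0.5% DMSO.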

[11] = read-out: Lipase C (LIPC), LIPC (gene 3990); assay: LTEA_HepaRG_LIPC: Life Technologies and Expression Analysis (LTEA) Assay for Lipase C (LIPC) using HepaRG (AID 2283514)
Procedure, shortened: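 HepaRG, 48 h exposure, 8-pt half-log series from 100 uM in 0.5% DMSO, duplicates. Readout: LIPC mRNA by Fluidigm qRT-PCR, housekeeping-normalized (ACTB/GAPDH/POLR2A). Gain or loss fitted bidirectionally against DMSO baseline.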

[12] = read-out: Lipoprotein lipase (LPL), LPL (gene 4023); assay: LTEA_HepaRG_LPL: Life Technologies and Expression Analysis (LTEA) Assay for Lipoprotein lipase (LPL) using HepaRG (AID 2283515)
Procedure, shortened: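 HepaRG, 48 h exposure, 8-pt half-log dilutions from 100 uM, 0.5% DMSO vehicle, duplicates; qRT-PCR (Fluidigm array) of LPL mRNA vs housekeeping genes; bidirectional curve fit relative to DMSO baseline.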

[13] = read-out: MicroRNA 122 (MIR122), gene 406906; assay: LTEA_HepaRG_MIR122: Life Technologies and Expression Analysis (LTEA) Assay for MicroRNA 122 (MIR122) using HepaRG (AID 2283516); note: the transcript read is the microRNA miR-122
Procedure, shortened: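 Human liver HepaRG cultures receive test chemicals for 48 h at eight half-log concentrations from 100 uM. Expression is quantified by qRT-PCR with ACTB/GAPDH/POLR2A normalization and fitted bidirectionally against 0.5% DMSO.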

[14] = read-out: matrix metalloproteinase-10 (MMP10), MMP10 (gene 4319); assay: LTEA_HepaRG_MMP10: Life Technologies and Expression Analysis (LTEA) Assay for matrix metalloproteinase-10 (MMP10) using HepaRG (AID 2283517)
Procedure, shortened: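 Transcript levels come from Fluidigm qRT-PCR normalized to three housekeeping genes, with curves fitted bidirectionally against 0.5% DMSO. Human HepaRG cells were dosed for 48 hours at concentrations up to 100 uM.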

MYC, MYC (gene 4609) = assay: LTEA_HepaRG_MYC: Life Technologies and Expression Analysis (LTEA) Assay for MYC using HepaRG (AID 2283518)
Procedure, shortened: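 Differentiated human HepaRG cells, plated 48 h then switched to serum-free induction medium, were exposed in duplicate for 48 h to 8-point half-log series up to 100 uM in 0.5% DMSO. MYC mRNA measured by qRT-PCR, normalized to ACTB/GAPDH/POLR2A.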

[15] = read-out: matrix metalloproteinase-3 (MMP3), MMP3 (gene 4314); assay: LTEA_HepaRG_MMP3: Life Technologies and Expression Analysis (LTEA) Assay for matrix metalloproteinase-3 (MMP3) using HepaRG (AID 2283519)
Procedure, shortened: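 qRT-PCR read-out of MMP3 mRNA (normalised to three housekeeping genes) in HepaRG liver cells after 48 h chemical exposure; 8-point half-log series, top 100 uM, 0.5% DMSO vehicle. Bidirectional curve fitting against DMSO baseline.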

[16] = read-out: Paternally Expressed 10 (PEG10), PEG10 (gene 23089); assay: LTEA_HepaRG_PEG10: Life Technologies and Expression Analysis (LTEA) Assay for Paternally Expressed 10 (PEG10) using HepaRG (AID 2283520);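 for AC50: PEG10 transcript by qRT-PCR normalised to ACTB GAPDH and POLR2A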
Procedure, shortened: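 Human HepaRG cultures are dosed for 48 h across an eight-point half-log series starting at 100 uM, with 0.5% DMSO as vehicle and baseline. Gain or loss of PEG10 transcript is measured by qRT-PCR and fitted in both directions.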

[17] = read-out: Intercellular Adhesion Molecule 1 (ICAM1), ICAM1 (gene 3383); assay: LTEA_HepaRG_ICAM1: Life Technologies and Expression Analysis (LTEA) Assay for Intercellular Adhesion Molecule 1 (ICAM1) using HepaRG (AID 2283507)
Procedure, shortened: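 Differentiated HepaRG cells in serum-free induction medium were exposed in duplicate for 48 h to eight half-log concentrations up to 100 uM in 0.5% DMSO. Transcript levels were measured by qRT-PCR normalized to ACTB, GAPDH and POLR2A; bidirectional fits relative to DMSO.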

[18] = read-out: Nuclear factor NF-kappa-B p105 subunit (Homo sapiens) (UniProt P19838); assay: LTEA_HepaRG_NFKB1: Life Technologies and Expression Analysis (LTEA) Assay for Nuclear Factor Kappa B Subunit 1 (NFKB1) using HepaRG (AID 2283521)
Procedure, shortened: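 NFKB1 transcript was measured by TaqMan qRT-PCR on Fluidigm arrays, normalised to three housekeeping genes and fitted in both directions against 0.5% DMSO. HepaRG cells were dosed in duplicate for 48 h in serum-free induction medium, eight half-log steps from 100 uM.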

Measured: AC50

Sequence of Hypoxia-inducible factor 1-alpha (Homo sapiens) (Q16665 whole entry, looked up): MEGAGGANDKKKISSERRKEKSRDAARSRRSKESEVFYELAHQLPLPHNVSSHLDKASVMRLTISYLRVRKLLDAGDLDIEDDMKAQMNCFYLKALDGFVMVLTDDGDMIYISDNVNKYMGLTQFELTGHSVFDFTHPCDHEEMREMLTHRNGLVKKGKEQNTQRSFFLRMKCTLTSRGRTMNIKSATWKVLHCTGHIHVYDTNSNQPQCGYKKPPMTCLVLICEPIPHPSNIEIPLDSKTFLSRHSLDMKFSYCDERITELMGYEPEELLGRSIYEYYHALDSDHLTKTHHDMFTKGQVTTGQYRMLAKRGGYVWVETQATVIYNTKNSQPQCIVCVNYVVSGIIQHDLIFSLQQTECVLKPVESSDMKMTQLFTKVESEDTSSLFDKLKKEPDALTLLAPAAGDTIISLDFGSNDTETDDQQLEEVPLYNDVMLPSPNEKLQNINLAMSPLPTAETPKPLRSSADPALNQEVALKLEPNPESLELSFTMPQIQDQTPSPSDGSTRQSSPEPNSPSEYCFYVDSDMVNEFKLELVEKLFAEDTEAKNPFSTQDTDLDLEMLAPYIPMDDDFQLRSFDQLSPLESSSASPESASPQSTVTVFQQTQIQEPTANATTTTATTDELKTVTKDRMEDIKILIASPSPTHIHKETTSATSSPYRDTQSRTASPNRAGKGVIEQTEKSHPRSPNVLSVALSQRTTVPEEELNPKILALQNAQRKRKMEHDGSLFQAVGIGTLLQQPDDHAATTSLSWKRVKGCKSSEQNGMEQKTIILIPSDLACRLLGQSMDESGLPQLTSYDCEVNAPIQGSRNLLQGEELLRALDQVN
Sequence of Nuclear factor NF-kappa-B p105 subunit (Homo sapiens) (P19838 whole entry, looked up): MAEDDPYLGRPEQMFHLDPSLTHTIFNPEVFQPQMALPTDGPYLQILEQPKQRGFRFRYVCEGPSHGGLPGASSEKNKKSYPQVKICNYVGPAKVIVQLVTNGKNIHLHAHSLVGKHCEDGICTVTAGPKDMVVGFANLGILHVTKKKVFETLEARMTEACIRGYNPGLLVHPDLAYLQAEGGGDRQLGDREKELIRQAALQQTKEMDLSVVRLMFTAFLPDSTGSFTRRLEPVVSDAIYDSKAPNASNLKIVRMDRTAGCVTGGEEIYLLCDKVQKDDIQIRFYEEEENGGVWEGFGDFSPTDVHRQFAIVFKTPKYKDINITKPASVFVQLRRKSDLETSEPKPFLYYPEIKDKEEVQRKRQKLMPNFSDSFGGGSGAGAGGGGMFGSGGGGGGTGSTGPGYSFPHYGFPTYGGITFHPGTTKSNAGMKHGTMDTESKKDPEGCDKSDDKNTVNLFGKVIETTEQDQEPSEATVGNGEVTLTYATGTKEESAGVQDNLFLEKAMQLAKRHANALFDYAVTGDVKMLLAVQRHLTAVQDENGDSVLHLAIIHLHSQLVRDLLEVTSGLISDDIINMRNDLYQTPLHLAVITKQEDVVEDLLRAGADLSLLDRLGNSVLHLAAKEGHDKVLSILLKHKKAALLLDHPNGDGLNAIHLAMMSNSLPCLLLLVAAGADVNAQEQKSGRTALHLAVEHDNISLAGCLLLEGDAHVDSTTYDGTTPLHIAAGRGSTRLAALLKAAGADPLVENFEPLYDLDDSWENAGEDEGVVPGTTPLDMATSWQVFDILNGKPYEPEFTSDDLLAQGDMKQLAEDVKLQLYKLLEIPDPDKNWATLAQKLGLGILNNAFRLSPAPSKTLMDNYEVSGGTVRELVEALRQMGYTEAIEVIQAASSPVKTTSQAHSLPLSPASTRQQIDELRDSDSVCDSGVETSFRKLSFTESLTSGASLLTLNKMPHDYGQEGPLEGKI

CCO[Si](CCCNC(N)=O)(OCC)OCC
inactive: [1] | [2] | [3] | HGF (gene 3082) | [4] | [5] | [6] | [7] | [8] | [9] | [10] | [11] | [12] | [13] | [14] | MYC, MYC (gene 4609) | [15] | [16]

CCCCCCCCCCCC[N+](C)(C)C
active: [1] 80.9 µM | [2] 83.3 µM | [3] 95.9 µM | HGF (gene 3082) 90.1 µM | [4] 77.5 µM | [17] 76.4 µM | [6] 77.8 µM | [8] 64.7 µM | [9] 50 µM | [10] 82.8 µM | [11] 89.2 µM | [12] 82 µM | [13] 75 µM | [14] 82.4 µM | MYC, MYC (gene 4609) 75.8 µM | [15] 76.4 µM | [16] 33.8 µM
inactive: [7] | [18]

Cc1ccc(C(C)C)cc1
inactive: [1] | [2] | [3] | HGF (gene 3082) | [4] | [5] | [6] | [7] | [8] | [9] | [10] | [11] | [12] | [13] | [14] | MYC, MYC (gene 4609) | [15] | [16]

CC/C(=C(/CC)c1ccc(O)cc1)c1ccc(O)cc1
active: [1] 75.8 µM | [2] 85.7 µM | HGF (gene 3082) 23.6 µM | [5] 66.6 µM | [6] 93 µM | [7] 78.5 µM | [9] 9.92 µM | [10] 79.2 µM | [12] 83.9 µM | [14] 86.9 µM | [16] 67.1 µM
inactive: [3] | [4] | [8] | [11] | [13] | MYC, MYC (gene 4609) | [15]

CCCCCc1ccc(N)cc1
inactive: [1] | [2] | [3] | HGF (gene 3082) | [4] | [17] | [5] | [6] | [7] | [8] | [9] | [10] | [11] | [12] | [13] | [14] | MYC, MYC (gene 4609) | [15] | [16] | [18]

O=C(Nc1ccc(Cl)cc1)Nc1ccc(Cl)c(Cl)c1
inactive: [7] | [13]
active: [1] 29.1 µM | [2] 72.1 µM | [3] 28.6 µM | HGF (gene 3082) 50 µM | [4] 24.4 µM | [5] 27.7 µM | [6] 23.3 µM | [8] 29 µM | [9] 14.6 µM | [10] 22.8 µM | [11] 15.1 µM | [12] 12.7 µM | [14] 27.6 µM | MYC, MYC (gene 4609) 28.6 µM | [15] 28.1 µM | [16] 21.8 µM | [18] 12.2 µM

— PubChem BioAssay (EPA / NIEHS)
